Assay results: PubChem BioAssay (EPA / NIEHS)
Some compounds were tested as several samples or in several runs, with calls that do not always agree. The source made the active and inactive calls. How the source made its calls: active means hit-call score of the fitted dose curve at least 0.9, where 1 is the maximum; inactive means score below 0.9.

Assays:
Conditions in all cases: mRNA level, 48 h; actives raise or lower the signal
[1] = read-out: Lipase C (LIPC), LIPC (gene 3990); experiment: LTEA_HepaRG_LIPC: Life Technologies and Expression Analysis (LTEA) Assay for Lipase C (LIPC) using HepaRG (AID 2283514)
How it was run: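 Read-out is LIPC transcript level by TaqMan qRT-PCR, normalized to three housekeeping genes, after 48 h chemical treatment of human HepaRG liver cells. Curves span eight concentrations topping at 100 uM; activity in either direction scored relative to 0.5% DMSO.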

[2] = read-out: Lipoprotein lipase (LPL), LPL (gene 4023); experiment: LTEA_HepaRG_LPL: Life Technologies and Expression Analysis (LTEA) Assay for Lipoprotein lipase (LPL) using HepaRG (AID 2283515)
How it was run: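 Read-out is LPL transcript level by qRT-PCR, normalized to three housekeeping genes and fitted bidirectionally against the DMSO control. Human HepaRG cells received chemicals for 48 h at up to 100 uM.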

[3] = read-out: MicroRNA 122 (MIR122), gene 406906; experiment: LTEA_HepaRG_MIR122: Life Technologies and Expression Analysis (LTEA) Assay for MicroRNA 122 (MIR122) using HepaRG (AID 2283516); further: the transcript read is the microRNA miR-122
How it was run: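 Differentiated human HepaRG cells in serum-free induction medium exposed 48 h to 8 half-log concentrations from 100 uM in 0.5% DMSO, duplicate. MIR122 quantified by Fluidigm TaqMan qRT-PCR, normalised to ACTB, GAPDH, POLR2A; fold change fitted bidirectionally versus DMSO.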

[4] = read-out: matrix metalloproteinase-10 (MMP10), MMP10 (gene 4319); experiment: LTEA_HepaRG_MMP10: Life Technologies and Expression Analysis (LTEA) Assay for matrix metalloproteinase-10 (MMP10) using HepaRG (AID 2283517)
How it was run: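 Gain or loss of MMP10 mRNA is fitted relative to the 0.5% DMSO vehicle. The human hepatic line HepaRG receives a 48-hour serum-free exposure, in duplicate, with a maximum concentration of 100 uM.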

[5] = read-out: MYC, MYC (gene 4609); experiment: LTEA_HepaRG_MYC: Life Technologies and Expression Analysis (LTEA) Assay for MYC using HepaRG (AID 2283518)
How it was run: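 MYC transcript changes, up or down relative to 0.5% DMSO, from TaqMan qRT-PCR normalized to three housekeeping genes. Human HepaRG cultures received chemicals for 48 h at eight half-log concentrations up to 100 uM, in duplicate.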

[6] = read-out: matrix metalloproteinase-3 (MMP3), MMP3 (gene 4314); experiment: LTEA_HepaRG_MMP3: Life Technologies and Expression Analysis (LTEA) Assay for matrix metalloproteinase-3 (MMP3) using HepaRG (AID 2283519)
How it was run: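 HepaRG, human; 48 h dosing, 8 conc. (max 100 uM, half-log), duplicate, 0.5% DMSO. Readout: MMP3 transcript by Fluidigm TaqMan qRT-PCR, ACTB/GAPDH/POLR2A-normalised. Gain or loss fitted vs DMSO.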

[7] = read-out: Nuclear factor NF-kappa-B p105 subunit (Homo sapiens) (UniProt P19838); experiment: LTEA_HepaRG_NFKB1: Life Technologies and Expression Analysis (LTEA) Assay for Nuclear Factor Kappa B Subunit 1 (NFKB1) using HepaRG (AID 2283521)
How it was run: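 Differentiated human HepaRG cells in serum-free induction medium with 0.5% DMSO were exposed for 48 h to eight half-log concentrations, top 100 uM, in duplicate. NFKB1 mRNA measured by Fluidigm TaqMan qRT-PCR, normalised to ACTB, GAPDH and POLR2A; bidirectional fit versus DMSO.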

[8] = read-out: Protein phosphatase 2A (PPP2R4), PTPA (gene 5524); experiment: LTEA_HepaRG_PPP2R4: Life Technologies and Expression Analysis (LTEA) Assay for Protein phosphatase 2A (PPP2R4) using HepaRG (AID 2283522)
How it was run: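 Differentiated human HepaRG cells in serum-free induction medium were exposed 48 h to 8 concentrations (top 100 µM, half-log steps, duplicate) in 0.5% DMSO. PPP2R4 mRNA was measured by TaqMan qRT-PCR, normalised to ACTB, GAPDH and POLR2A, and fitted bidirectionally versus DMSO.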

[9] = read-out: Phosphatase and tensin (PTEN), PTEN (gene 5728); experiment: LTEA_HepaRG_PTEN: Life Technologies and Expression Analysis (LTEA) Assay for Phosphatase and tensin (PTEN) using HepaRG (AID 2283523)
How it was run: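 Read-out is PTEN transcript level by multiplexed TaqMan qRT-PCR after 48 h chemical treatment of human HepaRG cultures in serum-free induction medium. Concentrations spanned 100 uM downward in half-log steps, 0.5% DMSO throughout; activity fitted in both directions against vehicle.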

[10] = read-out: solute carrier (SLC22A1), SLC22A1 (gene 6580); experiment: LTEA_HepaRG_SLC22A1: Life Technologies and Expression Analysis (LTEA) Assay for solute carrier (SLC22A1) using HepaRG (AID 2283524)
How it was run: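 HepaRG (human liver line), 48 h dosing in serum-free induction medium; 8 conc., half-log down from 100 uM, 0.5% DMSO vehicle, duplicates. Endpoint: SLC22A1 mRNA, qRT-PCR, housekeeping-normalized; gain/loss fit vs DMSO.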

[11] = read-out: Pyruvate Dehydrogenase Kinase 4 (PDK4), PDK4 (gene 5166); experiment: LTEA_HepaRG_PDK4: Life Technologies and Expression Analysis (LTEA) Assay for Pyruvate Dehydrogenase Kinase 4 (PDK4) using HepaRG (AID 2283525)
How it was run: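 In this multiplexed human HepaRG expression assay, cells are treated 48 h with test chemicals across an eight-point range starting at 100 uM. PDK4 mRNA changes, normalized to ACTB/GAPDH/POLR2A, are fitted in both directions relative to vehicle.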

[12] = read-out: NAD(P)H dehydrogenase [quinone] 1 (NQO1), NQO1 (gene 1728); experiment: LTEA_HepaRG_NQO1: Life Technologies and Expression Analysis (LTEA) Assay for NAD(P)H dehydrogenase [quinone] 1 (NQO1) using HepaRG (AID 2283526)
How it was run: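 Differentiated human HepaRG cells in serum-free induction medium, dosed in duplicate for 48 h at 8 half-log concentrations up to 100 uM in 0.5% DMSO. NQO1 mRNA by qRT-PCR normalized to ACTB, GAPDH, POLR2A; bidirectional fit versus DMSO baseline.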

[13] = read-out: succinate dehydrogenase complex iron sulfur subunit B (SDHB), SDHB (gene 6390); experiment: LTEA_HepaRG_SDHB: Life Technologies and Expression Analysis (LTEA) Assay for succinate dehydrogenase complex iron sulfur subunit B (SDHB) using HepaRG (AID 2283528)
How it was run: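 HepaRG cells (~100,000/well, plated 48 h) exposed in duplicate for 48 h in serum-free induction medium to 8-point half-log series from 100 uM in 0.5% DMSO; mRNA by qRT-PCR normalised to ACTB, GAPDH, POLR2A; bidirectional fit versus DMSO.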

[14] = read-out: Signal transducer and activator of transcription 3 (Homo sapiens) (UniProt P40763); experiment: LTEA_HepaRG_STAT3: Life Technologies and Expression Analysis (LTEA) Assay for Signal transducer and activator of transcription (STAT3) using HepaRG (AID 2283529)
How it was run: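 Read-out is STAT3 mRNA level by qRT-PCR, normalized to three housekeeping genes, in human HepaRG liver cells treated for 48 h. Concentrations ran from 100 uM downward in half-log steps; curves were fitted for gain or loss relative to 0.5% DMSO.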

[15] = read-out: solute carrier (SLCO1B1), SLCO1B1 (gene 10599); experiment: LTEA_HepaRG_SLCO1B1: Life Technologies and Expression Analysis (LTEA) Assay for solute carrier (SLCO1B1) using HepaRG (AID 2283530)
How it was run: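 SLCO1B1 transcript levels were quantified by TaqMan qRT-PCR using three housekeeping genes for normalization. This followed 48 h chemical exposure (100 uM top, half-log, 8 points, 0.5% DMSO) of HepaRG liver cells, with gain or loss fitted relative to DMSO.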

[16] = read-out: sulfotransferase 2A1 (SULT2A1), SULT2A1 (gene 6822); experiment: LTEA_HepaRG_SULT2A1: Life Technologies and Expression Analysis (LTEA) Assay for sulfotransferase 2A1 (SULT2A1) using HepaRG (AID 2283531)
How it was run: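 Expression change of SULT2A1, by qRT-PCR with three housekeeping-gene normalization, was scored bidirectionally versus DMSO. Cells: differentiated HepaRG, dosed in duplicate for 48 h across 8 points, highest 100 µM, half-log dilution, 0.5% DMSO.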

[17] = read-out: Transforming Growth Factor (TGFA), TGFA (gene 7039); experiment: LTEA_HepaRG_TGFA: Life Technologies and Expression Analysis (LTEA) Assay for Transforming Growth Factor (TGFA) using HepaRG (AID 2283532)
How it was run: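 HepaRG (human liver line), 48 h exposure, 8 conc. half-log down from 100 uM, 0.5% DMSO vehicle, duplicates; serum-free induction medium. TGFA mRNA by TaqMan qRT-PCR, ACTB/GAPDH/POLR2A normalization; gain/loss fit vs DMSO.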

[18] = read-out: Transforming Growth Factor (TGFB1), TGFB1 (gene 7040); experiment: LTEA_HepaRG_TGFB1: Life Technologies and Expression Analysis (LTEA) Assay for Transforming Growth Factor (TGFB1) Transporter using HepaRG (AID 2283533)
How it was run: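 TGFB1 transcript measured by qRT-PCR with normalisation to three housekeeping genes (ACTB, GAPDH, POLR2A); human HepaRG line treated in duplicate for 48 hr with an 8-point series topping at 100 uM, 0.5% DMSO vehicle, bidirectionally fitted.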

[19] = read-out: Paternally Expressed 10 (PEG10), PEG10 (gene 23089); experiment: LTEA_HepaRG_PEG10: Life Technologies and Expression Analysis (LTEA) Assay for Paternally Expressed 10 (PEG10) using HepaRG (AID 2283520)
How it was run: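 Differentiated HepaRG cells exposed 48 h in serum-free induction medium to eight half-log concentrations topping at 100 uM, 0.5% DMSO, in duplicate. PEG10 mRNA quantified by TaqMan qRT-PCR, normalized to ACTB, GAPDH and POLR2A; bidirectional fit versus DMSO.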

[20] = read-out: Nuclear factor erythroid 2-related factor 2 (Homo sapiens) (UniProt Q16236); experiment: LTEA_HepaRG_NFE2L2: Life Technologies and Expression Analysis (LTEA) Assay for Nuclear factor erythroid 2-related factor 2 (NFE2L2) Transcription Factor using HepaRG (AID 2283527);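 further: TaqMan qRT-PCR transcript level normalised to ACTB GAPDH and POLR2A housekeeping genes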
How it was run: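 Transcript level of NFE2L2 is the read-out, measured by microfluidic TaqMan qRT-PCR and normalized to three housekeeping genes. Human HepaRG cultures received test chemical for 48 h at up to 100 uM in half-log steps. Gain or loss of signal is fitted relative to 0.5% DMSO.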

Measured: AC50

Chain of Signal transducer and activator of transcription 3 (Homo sapiens) (P40763 whole entry, looked up): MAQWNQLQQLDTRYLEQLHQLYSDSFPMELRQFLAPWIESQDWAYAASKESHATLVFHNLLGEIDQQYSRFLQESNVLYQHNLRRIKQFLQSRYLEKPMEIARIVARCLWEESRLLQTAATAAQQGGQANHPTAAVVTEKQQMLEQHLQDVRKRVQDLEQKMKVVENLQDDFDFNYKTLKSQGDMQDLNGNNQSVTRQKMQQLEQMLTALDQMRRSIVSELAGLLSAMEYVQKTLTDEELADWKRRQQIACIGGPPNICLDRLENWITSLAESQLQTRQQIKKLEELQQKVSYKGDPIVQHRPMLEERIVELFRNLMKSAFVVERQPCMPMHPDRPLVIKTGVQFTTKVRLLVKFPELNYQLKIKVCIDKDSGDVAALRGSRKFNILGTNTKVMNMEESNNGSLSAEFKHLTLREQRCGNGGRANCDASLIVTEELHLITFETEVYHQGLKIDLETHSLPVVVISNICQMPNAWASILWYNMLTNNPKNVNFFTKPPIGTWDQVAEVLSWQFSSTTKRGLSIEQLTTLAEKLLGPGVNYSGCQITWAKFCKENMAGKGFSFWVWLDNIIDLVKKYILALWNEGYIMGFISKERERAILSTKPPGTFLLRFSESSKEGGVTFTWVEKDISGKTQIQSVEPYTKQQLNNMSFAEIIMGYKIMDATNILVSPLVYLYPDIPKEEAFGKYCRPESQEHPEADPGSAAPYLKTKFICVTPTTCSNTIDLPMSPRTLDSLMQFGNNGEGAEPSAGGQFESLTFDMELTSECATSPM
Chain of Nuclear factor NF-kappa-B p105 subunit (Homo sapiens) (P19838 whole entry, looked up): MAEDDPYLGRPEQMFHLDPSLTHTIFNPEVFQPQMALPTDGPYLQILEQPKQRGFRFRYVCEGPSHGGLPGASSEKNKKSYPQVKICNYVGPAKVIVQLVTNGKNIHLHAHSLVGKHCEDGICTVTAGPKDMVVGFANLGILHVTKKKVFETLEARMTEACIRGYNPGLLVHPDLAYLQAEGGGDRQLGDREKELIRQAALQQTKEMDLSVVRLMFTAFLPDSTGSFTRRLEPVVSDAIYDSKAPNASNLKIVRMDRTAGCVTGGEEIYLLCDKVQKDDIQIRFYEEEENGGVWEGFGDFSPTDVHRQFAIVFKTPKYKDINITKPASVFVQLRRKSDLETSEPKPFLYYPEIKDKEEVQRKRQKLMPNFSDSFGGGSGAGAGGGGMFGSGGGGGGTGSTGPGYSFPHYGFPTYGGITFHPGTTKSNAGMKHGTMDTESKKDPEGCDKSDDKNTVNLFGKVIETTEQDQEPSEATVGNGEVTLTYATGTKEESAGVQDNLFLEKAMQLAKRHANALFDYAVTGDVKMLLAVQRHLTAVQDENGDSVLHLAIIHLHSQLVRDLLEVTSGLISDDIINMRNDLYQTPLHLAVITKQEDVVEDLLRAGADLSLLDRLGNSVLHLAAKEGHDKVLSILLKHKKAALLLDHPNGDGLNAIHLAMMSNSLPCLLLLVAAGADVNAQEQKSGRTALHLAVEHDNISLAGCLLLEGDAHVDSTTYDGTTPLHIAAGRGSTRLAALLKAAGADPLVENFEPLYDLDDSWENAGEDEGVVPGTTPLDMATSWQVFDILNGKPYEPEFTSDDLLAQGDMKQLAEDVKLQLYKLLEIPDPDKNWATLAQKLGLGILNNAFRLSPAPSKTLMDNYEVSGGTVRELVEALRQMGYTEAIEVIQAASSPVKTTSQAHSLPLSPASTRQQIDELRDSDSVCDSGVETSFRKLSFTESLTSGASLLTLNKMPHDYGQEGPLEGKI
Chain of Nuclear factor erythroid 2-related factor 2 (Homo sapiens) (Q16236 whole entry, looked up): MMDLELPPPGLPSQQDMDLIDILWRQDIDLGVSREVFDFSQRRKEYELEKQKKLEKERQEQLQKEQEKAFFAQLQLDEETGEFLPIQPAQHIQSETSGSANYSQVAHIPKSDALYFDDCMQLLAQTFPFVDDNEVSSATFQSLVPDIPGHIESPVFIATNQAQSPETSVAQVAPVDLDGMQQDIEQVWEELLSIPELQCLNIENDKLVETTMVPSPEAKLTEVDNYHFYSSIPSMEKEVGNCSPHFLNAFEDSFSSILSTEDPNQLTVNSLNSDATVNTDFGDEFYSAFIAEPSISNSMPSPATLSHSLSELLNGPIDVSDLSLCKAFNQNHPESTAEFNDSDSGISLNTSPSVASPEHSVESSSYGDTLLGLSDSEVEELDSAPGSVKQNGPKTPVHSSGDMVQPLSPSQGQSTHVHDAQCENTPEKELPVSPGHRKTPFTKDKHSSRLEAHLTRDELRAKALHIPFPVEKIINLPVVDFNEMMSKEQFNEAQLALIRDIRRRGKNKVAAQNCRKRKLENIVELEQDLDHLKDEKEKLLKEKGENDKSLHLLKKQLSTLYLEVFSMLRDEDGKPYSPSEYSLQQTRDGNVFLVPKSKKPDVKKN

N#Cc1cc(Br)c(O)c(Br)c1
inactive: [2] | [4] | [5] | [17]
active: [1] 23.5 µM | [3] 14.2 µM | [6] 2.69 µM | [7] 5.8 µM | [8] 10.7 µM | [9] 26.1 µM | [10] 16.2 µM | [11] 9.64 µM | [12] 11.9 µM | [13] 7.28 µM | [14] 3.27 µM | [15] 17.8 µM | [16] 25.7 µM | [18] 14.2 µM

O=C(O)c1nc(Cl)ccc1Cl
inactive: [1] | [2] | [3] | [4] | [5] | [6] | [19] | [8] | [9] | [10] | [11] | [12] | [20] | [13] | [14] | [15] | [16] | [17] | [18]
active: [11] 50 µM

CC(Oc1ccc(Cl)cc1Cl)C(=O)O (stereo not given)
active: [11] 50 µM
not listed: [17] | [19] | [20]
inactive: all other assays above
